Pf growth 48h: P. falciparum growth inhibition at 48 hours (one generation); AID 504832; P. falciparum luciferase growth in erythrocytes, 48 h; Potency, µM (top dose mostly 28.7 µM), for the others: top-dose activity change, negative = inhibition, most hits filed as inhibitors; actives 5.9% (n = 310,000); note: potency is the fitted concentration of half-maximal effect; % is set by controls: 0 for no effect and ±100 for the full control effect
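Here the parasites carry a stable luciferase gene and grow inside erythrocytes in Albumax-based RPMI medium with compound for one erythrocytic cycle. Activity is scored as loss of luminescent signal.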
NS1 inh: influenza NS1 inhibition. Potency, µM (highest dose often 46.1 µM), without a hit: top-dose activity, positive = more growth. actives 0.4% (n = 270,000). AID 2326; calls by dose curve; note: potency is the fitted concentration of half-maximal effect; actives are rising curves; nearly all actives have a fitted effect of over 50% in size
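Recovery from NS1-induced slow growth read by OD600 in budding yeast switched to galactose assay medium (pH 6.0, -URA) at 1:100 dilution. Compound 23 nl per well; the matching strain lacking NS1 serves as control.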
Cycloheximide cs: counter-screen for Shiga toxin inhibitors: cycloheximide protein synthesis inhibition; cell reporter, cycloheximide protein synthesis inhibition counterscreen; max response, %; actives 12% (n = 300,000); in the data active = max response mostly above about 13%, no sharp cut-off; inactive = mostly below about 14%; note: read at 38.3 µM for the half of the compounds with a filed dose; 0% is about no effect
Pf growth 96h: inhibits malaria parasite growth, 96 h; P. falciparum luciferase reporter growth, 96 h; Potency, µM (doses to about 28.7 µM), for the others: at the top dose activity change, negative = inhibition, usual class: inhibitors; actives 6.9% (n = 320,000); note: potency is the fitted concentration of half-maximal effect; % is set by controls: 0 for no effect and ±100 for the full control effect
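Readout is luminescence from an integrated firefly luciferase in P. falciparum. Red cells, 2% hematocrit and 0.05% parasitemia final, were cultured with compound through two parasite generations (96 hours) at 37 C, 5% CO2.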
Shiga inhibitor: blocks Shiga toxin action in Vero cells. Vero cells, Shiga toxin protein synthesis inhibition reporter. inhibition, % at 38.7 µM. actives 9.2% (n = 290,000). AID 2315; in the data active = inhibition mostly above about 28%, no sharp cut-off; inactive = mostly below about 43%; note: 0% is about no effect
* marks the source's active call; other numbers are inactive results; i = inactive; ? = inconclusive; . = no result given; [ ] = dose if it differs, or a comment. Hits are enriched below; roughly 21% of the tested compounds scored in any of these assays. Unless noted, calls come from the whole dose curve; as a rule, active = well fitted inhibition curve with a large enough effect; inconclusive = small, poorly fitted or top-dose-only effect, or another doubt; inactive = no such curve, though single readings can be large or run the other way.

SMILES | Pf growth 48h | NS1 inh | Cycloheximide cs | Pf growth 96h | Shiga inhibitor
Cc1ccc(OCCCC(=O)Nc2ccc(Cl)c(S(=O)(=O)N3CCOCC3)c2)cc1 | ? | . | . | 10.4µM* | .
CCN(CC)CCNC(=O)c1ccc(NC(=O)Cc2cccc3ccccc23)cc1 | ? | 5.9% | -4.9 | ? | 13.9
COc1cccc(C(=O)O/N=C(\N)Cc2ccc(Cl)cc2)c1 | 10.4µM* | -70.9% | 14.2 | 139.2% | 18.6
CN(Cc1ccccc1O)CC1CCCN(CCc2ccc(Cl)cc2)C1 (configuration not stated) | 10.4µM* | -24.9% | -2.7 | -14.3% | -2.6
Cc1ccc(/C=N/Nc2ccnc3cc(Cl)ccc23)c(C)c1 | 0.208µM* | 5.3% | -2.9 | ? | -2.7
CCCC[n+]1ccn(C2=C([O-])c3ccccc3C(=O)/C2=N\S(=O)(=O)c2ccc(Cl)cc2)c1 | ? | -3.5% | 4.7 | 3.7µM* | 45.6
Cn1c(=O)c2c(nc(N3CCC(C(N)=O)CC3)n2CCSc2nc3ccccc3s2)n(C)c1=O | 2.94µM* | -1.9% | 13.1 | 2.8% | -14.2
CN1CCN(C(=O)C2=C[C@H](c3csc4ccccc34)C[C@H](OCCCCO)O2)CC1 | 2.4% | -2.3% | 1.1 | 1.1% | -10.4
CCN1CCN(CC(=O)NC2CCCCC2)C(=O)C1=O | 19.9% | 6.6% | -2.5 | 2.5% | 5.9
O=C(CCC(=O)c1cccs1)NCC(=O)Nc1ccc(F)c(F)c1F | 15.4% | 6.3% | -1.4 | 31.6% | -13.6
Cc1ccc(NC(=O)C2CCN(S(=O)(=O)c3ccc4ccccc4c3)CC2)nc1 | 95.3% | . | . | 58.0% | .
CC(/C=N\NC(=O)Cn1cncn1)=C/c1ccc(C(C)C)cc1 | 23.2% | -0.4% | 24.2* | 20.3% | 80.8*
CN(C)S(=O)(=O)c1cccc(NC(=O)c2cc(-c3cccs3)nn2-c2ccccc2)c1 | ? | ? | 5.4 | 14.7µM* | -17.5
O=C(Nc1ccccc1Cl)c1cccc(NC(=O)c2cccs2)c1 | 7.1% | -73.8% | 15.2 | ? | 14.7
Cc1ccc(NC(=O)c2ccc(-n3cccn3)c([N+](=O)[O-])c2)cc1 | -12.3% | -25.6% | 20.6* | ? | 21.8
COc1cccc(CC(NC(C)=O)C(=O)NC2CCN(C(=O)C3CC3)CC2)c1OC (configuration not stated) | -19.0% | -1.2% | -5.6 | 11.0% | 19.8
COc1ccc(OC)c(C2=Nn3c(nnc3-c3ccc(OC)c(OC)c3)SC2)c1 | . | . | -2.3 | . | -10.3
O=C1OC2(O)C3C4C=CC(C4)C3C(=O)N2c2ccccc21 (configuration not stated) | 2.33µM* | 5.4% | 2.1 | 46.4% | -8.7
COc1cc(CCC(=O)Nc2nnc(-c3cccnc3)s2)cc(OC)c1OC | -26.2% | . | 6.9 | ? | 2.5
Cc1cc(C)c(S(=O)(=O)Nc2nccs2)c(C)c1 | 1.7% | -1.7% | -1.0 | 182.1% | -9.2
COc1ccc(CN2CCC(CO)(Cc3ccccc3C(F)(F)F)CC2)c(F)c1 | 4.65µM* | -1.1% | 1.5 | ? | -2.1
O=C(COc1ccc(Cl)cc1Cl)N/N=C/c1ccc[nH]1 | 3.1% | -8.8% | 44.5* | 9.7% | 34.5*
C=CCNC(=O)C(=O)Nc1cc2c3c(c1)CCC(=O)N3CCC2 | -11.7% | -11.3% | -2.0 | -2.8% | 37.8
CCN1CCN(Cc2ccc(OC)c(OCc3ccccc3)c2)CC1 | -11.2% | 0.5% | -1.0 | 31.9% | -4.6
CCCC(=O)NCCCc1nc2ccccc2n1C(C)C | -4.6% | 7.2% | -2.4 | -0.1% | 11.3
SMILES | Pf growth 48h | NS1 inh | Cycloheximide cs | Pf growth 96h | Shiga inhibitor
COc1ccc(OC)c(/C(C)=N/Nc2ccc(C(=O)O)cc2)c1 | 139.1% | -8.4% | 37.6* | 76.9% | 54.6*
COc1cc(OC)c(C(=O)NNC(=S)NC2CCCCC2)cc1OC | 2.8% | 4.3% | -4.5 | 0.0% | -13.6
Cc1cc(C(=O)COC(=O)c2ccc(O)cc2O)c(C)n1C(C)C | -16.8% | . | . | -74.5% | .
CC1CCc2nn(CC(=O)NCc3ccc(F)cc3)cc2C1 (configuration not stated) | -2.5% | 9.8% | -2.6 | 9.28µM* | -4.8
Cc1ccccc1CS(=O)(=O)c1nnc([C@H](CC(C)C)NC(=O)OC(C)(C)C)o1 | 50.9% | -180.2% | 20.7 | 4.4% | 29.7
CCCC[C@H]1CCCO[C@@](C(=O)NCCN2CCOCC2)(C(F)(F)F)C1 | . | . | 2.9 | . | 6.0
CC(NC(=O)C1CCCCC1)C(c1cccs1)N1CCN(C)CC1 (configuration not stated) | -0.8% | 3.9% | 1.0 | -4.4% | -7.0
CCc1c(C)c(C#N)c2nc3ccccc3n2c1NCCN(C)C | 9.28µM* | -56.0% | -1.7 | -11.4% | -11.4
CCCCCCCCCCCCC/C=C/[C@@H](O)[C@H](CO)NC(=O)CCCCC | . | . | 1.5 | . | 21.0
CCCCn1c(N)c(N(CC)C(=O)c2cc(Br)ccc2Cl)c(=O)[nH]c1=O | -15.2% | . | -1.8 | -2.3% | -5.7
CN(Cc1ccc(C#CCCO)cc1)CC1CCCN(CCc2ccc(Cl)cc2)C1 (configuration not stated) | 5.22µM* | 6.6% | 1.5 | -11.8% | -4.9
CC(CNC(=O)CCS(=O)(=O)c1cc2c(cc1Cl)NC(=O)CO2)c1ccccc1 (configuration not stated) | -8.9% | 0.5% | -3.4 | ? | 2.6
CC(NC(=O)CN1C(=O)NC2(CCCCC2C)C1=O)c1ccccc1 (configuration not stated) | -3.5% | . | . | 18.8% | .
COc1ccc(-n2cnnc2SCC(=O)N2CCN(c3ccccc3)CC2)cc1 | . | ? | 5.8 | -28.1% | -7.7
O=c1c2oc3ccccc3c2ncn1Cc1ccc(Cl)cc1 | 0.0% | . | 9.1 | 21.2% | 5.1
Cc1ccc2[nH]c(C)cc(=O)c2c1 | . | . | -1.2 | . | i
COc1ccc(C)cc1N(C(=O)c1ccccc1F)c1nc2ccccc2s1 | 9.28µM* | ? | -3.2 | 16.5µM* | -8.4
CC(C)(C)NC(=S)NNC(=O)c1ccc2ncccc2c1 | 43.8% | 2.0% | 21.3* | -56.0% | 46.6*
CCN(CC(=O)NCc1ccc(Cl)cc1)C(=O)CCC(=O)c1ccc(F)cc1 | ? | . | . | -0.3% | .
COc1ccc(C2=NOC(C(=O)Nc3cccnc3)C2)cc1OC (configuration not stated) | ? | -3.7% | 6.0 | ? | 2.0
O=C(NC1CCCCNC1=O)c1ccc(Cl)cc1 (configuration not stated) | . | -8.8% | 10.7 | 91.6% | 25.9
Cc1cc(NC(=O)c2ccccc2)n(-c2ccccc2)n1 | -6.1% | 1.6% | 0.8 | 1.85µM* | -1.9
